The nature of test [1]: MultiTox-Fluor Cytotoxicity Assay - LYMP1-002 - Live Cells (AID 955). The method in brief:
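Read-out is live-cell protease activity (cell-permeant GF-AFC substrate, fluorescence Ex/Em=405/510), where a decrease indicates acute toxicity. Human lymphoblastoid cells were treated 16 hours at 37 C in a concentration series, and AC50 values came from standard Hill modelling.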

The nature of test [2]: MultiTox-Fluor Cytotoxicity Assay - LYMP1-002 - Dead Cells (AID 960). Also: nearly all actives have a fitted effect of over 60% in size. Also: potency is read from the fitted curve at half-maximal effect. The method in brief:
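LYMP1-002 cells 2500/well; 5 hr 37 C pre-incubation; compound 16 hr 37 C; MultiTox-Fluor reagent 60 min RT; dead-cell fluor Ex/Em 485/520. Norm. to DMSO (0%) vs 15 uM tetraoctylammonium bromide (100%); Hill AC50.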

Test [3] can be described thus: MultiTox-Fluor Cytotoxicity Assay - LYMP1-003 - Dead Cells (AID 961). Also: nearly all actives have a fitted effect of over 70% in size. Put shortly: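 LYMP1-003 human lymphoblastoid cells (2500/well) exposed to compound 16 h at 37 C in complete medium; dead-cell protease read with bis-AAF-R110 fluorescence (Ex/Em 485/520) after 60 min at room temperature. Normalized to DMSO and 15 uM tetraoctylammonium bromide; AC50 from Hill fit.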

The nature of test [4]: MultiTox-Fluor Cytotoxicity Assay - LYMP1-003 - Live Cells (AID 962).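 Also: cytotoxic hits lower the live-cell protease signal.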 Put shortly:
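qHTS, 1536-well; 2500 cells/well LYMP1-003; 5 hr 37 C settle; cpd 16 hr 37 C; MultiTox-Fluor reagent 60 min RT; live-cell protease fluor. 405/510; Hill-fit AC50; tetraoctylammonium bromide pos. ctrl.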

The nature of test [5]: Cell Viability - LYMP1-003 - Assay at 24 hr (AID 963). Put shortly: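 Cells seeded at 2500/well, 5 hr at 37 C; compounds added; 24 hr at 37 C; CellTiter-Glo added, 30 min room temperature; luminescence read. Decrease in ATP taken as cytotoxicity, AC50 from Hill modelling.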
Test [6] in a line: Cell Viability - LYMP1-003 - Assay at 40 hr (AID 964). Also: series mostly up to about 92 µM; nearly all actives have a fitted effect of over 60% in size. The method in brief:
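Cells were seeded at 2500 per well and incubated 5 hr at 37 C. Compounds were added across a concentration series and left 40 hr at 37 C. CellTiter-Glo was added for 30 min at room temperature before luminescence reading.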

A short description of test [7]: Cell Viability - LYMP2-003 (AID 965).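 Also: cells exposed to compounds for 24 h before reading; nearly all actives have a fitted effect of over 50% in size.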 The method in brief:
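qHTS, human lymphoblastoid line, 2500 cells/well, complete medium. 24 h drug, 37 C. ATP-based luminescent readout; Hill-fit AC50.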

A short description of test [8]: Cell Viability - LYMP2-004 (AID 966). Also: nearly all actives have a fitted effect of over 65% in size. The method in brief: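 Cells seeded 2500/well, rested 5 hr at 37 C, dosed across a concentration series, incubated 24 hr at 37 C, then CellTiter-Glo added for 30 min at room temperature and luminescence read. Hill fitting gave AC50.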
Test [9] in a line: Cell Viability - LYMP2-005 (AID 967). Also: series mostly up to about 92 µM. Put shortly:
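Luciferase-based ATP quantitation served as the viability measure in human lymphoblastoid LYMP2-005 cells exposed to test compounds for 24 h at 37 C in complete culture medium. Potency (AC50) was obtained by fitting concentration-response curves with the Hill equation.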

Test [10] has as its target Alpha-galactosidase (Coffea arabica) (UniProt Q42656). Put plainly: Counterscreen for Glucocerebrosidase Inhibitors: qHTS Assay for Coffee Bean alpha-Galactosidase at pH 4.5 (AID 957). Also: series mostly up to about 77 µM. Put shortly: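 Coffee bean alpha-galactosidase 2 nM, substrate 4-MU-alpha-Gal 80 uM, pH 4.5 citrate/Tween-20, 20 min RT. Cpd titration 0.7 nM–77 uM. Stop pH 10, fluorescence 365/440 nm; Hill-equation AC50.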

“And” between values parts separate entries of the source, which are not always exact repeats. Equal entries are not always repeated. Inconclusive results are not listed. More than one record can exist for a structure, and the calls need not agree. The source made the active and inactive calls. Calls follow the shape of the dose curve; as a rule, active = well fitted curve in the direction sought with a large enough effect; inconclusive = small, poorly fitted or top-dose-only effect, or another doubt; inactive = no such curve, though single readings can be large; an effect the other way counts as inactive or inconclusive.

Sequence of Alpha-galactosidase (Coffea arabica) (Q42656 whole entry, looked up): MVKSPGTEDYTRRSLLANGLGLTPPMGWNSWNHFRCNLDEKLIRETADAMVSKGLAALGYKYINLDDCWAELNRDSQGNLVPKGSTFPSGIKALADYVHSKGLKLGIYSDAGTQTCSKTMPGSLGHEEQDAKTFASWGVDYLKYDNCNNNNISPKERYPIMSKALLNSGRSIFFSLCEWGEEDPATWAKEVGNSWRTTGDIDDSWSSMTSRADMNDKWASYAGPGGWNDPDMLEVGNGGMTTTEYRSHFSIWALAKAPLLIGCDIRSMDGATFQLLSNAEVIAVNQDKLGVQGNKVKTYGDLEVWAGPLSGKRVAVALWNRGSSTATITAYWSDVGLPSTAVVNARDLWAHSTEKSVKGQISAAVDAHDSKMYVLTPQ

On to `CCC(C)(C)c1ccc(O)cc1`, for which the result in test [1], in test [3], in test [4], in [5], in test [6] and in [7] was inactive. Besides, the result in [8] and in test [9] was inactive. Besides, in [2], the Potency entry is “inactive”.

In the case of `C[C@]12CCC(=O)C=C1CC[C@@H]1[C@@H]2CC[C@]2(C)C(=O)CC[C@@H]12`, the compound was classed as inactive in test [1], in test [10], in [3], in test [4], in test [5] and in [6]. The compound was called inactive in test [7], in test [8] and in test [9]. Moreover, the Potency entry in test [2] is “inactive and 15.8 µM (active)”.

As to `Oc1ccc(Cl)cc1`, the compound was classed as inactive in test [1], in test [3], in test [4], in [5], in test [6] and in [7]. In addition, the Potency result in test [2] was “inactive”.

With `CN1C[C@H](C(=O)N[C@]2(C)O[C@@]3(O)[C@@H]4CCCN4C(=O)[C@H](Cc4ccccc4)N3C2=O)C=C2c3cccc4[nH]cc(c34)C[C@H]21`, the result in test [1], in test [3], in test [4], in test [5], in test [6] and in [7] was inactive. The compound was called inactive in test [8].

Regarding `Nc1ccccc1`, the compound was called inactive in test [1], in test [3], in test [4], in [5], in test [6] and in test [7]. Moreover, the outcome in [8] and in [9] was inactive.

Regarding `C[N+](C)(C)CCOC(N)=O`, in test [10], the result was inactive.

Consider `CC(C)c1cccc(C(C)C)c1O`, for which the outcome in test [1], in test [10], in test [3], in test [4], in test [5] and in [6] was inactive. In addition, the call in test [7], in test [8] and in test [9] was inactive. Further, the Potency result in [2] is “inactive”.

In the case of `CC(C)NC(C)C`, the result in [1], in test [3], in [4], in [5], in test [6] and in [7] was inactive. The outcome in test [8] and in [9] was inactive. In addition, the Potency result in [2] is “inactive”.

As for `CC(C)C(=O)c1c(C(C)C)nn2ccccc12`, the outcome in [10] was inactive.

Regarding `CNCCCC12CCC(c3ccccc31)c1ccccc12`, the compound was classed as inactive in [10].

Regarding `Nc1ccccc1C(=O)O`, the compound was classed as inactive in test [1], in [3], in test [4], in [5], in test [6] and in test [7]. Moreover, the outcome in test [8] was inactive. For the same compound, the Potency entry in [2] is “inactive”.

Turning to `O=P1(N(CCCl)CCCl)NCCCO1` (centres undefined), the compound was classed as inactive in [1], in [10], in [3], in test [4], in [5] and in test [6]. Also, the outcome in test [7], in [8] and in test [9] was inactive. In [2], the Potency result is “inactive”.

`O=C(O)CCCc1ccc(N(CCCl)CCCl)cc1`: the compound was classed as inactive in test [1], in test [10], in test [3], in test [4] and in test [5]. Further, the Potency result in test [2] was “inactive”.

As for `COP(=S)(OC)Oc1ccc(SC)c(C)c1`, the call in [1], in test [3], in test [4], in test [5], in test [6] and in test [7] was inactive. Also, the call in test [8] and in test [9] was inactive. Moreover, the Potency entry in test [2] is “inactive”.

With `Cc1cnc(NC(=O)C2=C(O)c3ccccc3S(=O)(=O)N2C)s1`, the result in [10] was inactive.

With `FC(F)(F)c1ccccc1-n1ccnc1`, the compound was called inactive in test [10].

Regarding `C[C@H](CS)C(=O)N1CCC[C@H]1C(=O)O`, the call in test [10] was inactive.
